Results published in the supplement of paper PMC12819154, “High-throughput peptide-centric local stability assay extends protein–ligand identification to membrane proteins, tissues and bacteria” (Nature Structural & Molecular Biology, 2025).

compound: Nc1ncnc2c1ncn2[C@@H]1O[C@H](COP(=O)(O)OP(=O)(O)OP(=O)(O)O)[C@@H](O)[C@H]1O [adenosine 5'-triphosphate]; test: log2 fold change of tryptic peptide abundance, ligand vs vehicle (limited proteolysis) (log2 ratio); higher = more trypsin-susceptible (destabilized); conditions: ligand concentration: 5 mM; sample: E. coli desalted lysate; replicate design: treated before aliquoting
Description: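 HT-PELSA: desalted E. coli K-12 BW25113 lysate (with 12 mM MgCl2) incubated with 5 mM ATP (pH 7) or water for 30 min at 25 C, then a 4 min trypsin pulse at 22 C. Peptides were quantified by DIA-MS (4 replicates). Value is the peptide log2 fold change (treated/control); negative = stabilized. Scale: negative = ligand-stabilized region.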
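Also: lysate desalted by size exclusion to strip endogenous ATP, peptide intensities built from DIA-NN precursor signals, and peptides missing any value discarded before comparison.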

Sequence of UniProt P64554 (P64554 whole entry): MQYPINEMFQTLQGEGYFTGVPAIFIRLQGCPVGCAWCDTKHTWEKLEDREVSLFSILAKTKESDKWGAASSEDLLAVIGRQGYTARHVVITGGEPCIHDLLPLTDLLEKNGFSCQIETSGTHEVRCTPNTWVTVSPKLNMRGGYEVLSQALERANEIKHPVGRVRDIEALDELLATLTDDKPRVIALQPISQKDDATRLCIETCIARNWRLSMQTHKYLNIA
Sequence of UniProt P52061 (P52061 whole entry): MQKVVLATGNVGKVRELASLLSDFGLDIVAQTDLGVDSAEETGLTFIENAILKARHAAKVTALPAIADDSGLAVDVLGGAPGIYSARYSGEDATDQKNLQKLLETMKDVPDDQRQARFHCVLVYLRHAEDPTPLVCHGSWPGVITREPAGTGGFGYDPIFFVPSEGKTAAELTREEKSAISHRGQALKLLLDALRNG
Sequence of UniProt P76506 (P76506 whole entry): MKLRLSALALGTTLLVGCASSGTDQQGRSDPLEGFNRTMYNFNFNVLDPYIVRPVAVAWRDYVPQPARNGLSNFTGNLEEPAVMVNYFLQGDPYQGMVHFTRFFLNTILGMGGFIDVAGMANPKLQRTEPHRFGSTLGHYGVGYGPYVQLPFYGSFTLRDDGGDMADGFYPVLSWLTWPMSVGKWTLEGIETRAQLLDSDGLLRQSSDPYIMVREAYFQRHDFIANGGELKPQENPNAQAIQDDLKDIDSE
Sequence of UniProt P15081 (P15081 whole entry): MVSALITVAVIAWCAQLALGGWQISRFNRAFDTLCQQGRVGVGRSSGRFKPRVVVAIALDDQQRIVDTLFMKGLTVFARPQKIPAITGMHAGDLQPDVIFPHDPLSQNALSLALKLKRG
Sequence of UniProt P76134 (P76134 whole entry): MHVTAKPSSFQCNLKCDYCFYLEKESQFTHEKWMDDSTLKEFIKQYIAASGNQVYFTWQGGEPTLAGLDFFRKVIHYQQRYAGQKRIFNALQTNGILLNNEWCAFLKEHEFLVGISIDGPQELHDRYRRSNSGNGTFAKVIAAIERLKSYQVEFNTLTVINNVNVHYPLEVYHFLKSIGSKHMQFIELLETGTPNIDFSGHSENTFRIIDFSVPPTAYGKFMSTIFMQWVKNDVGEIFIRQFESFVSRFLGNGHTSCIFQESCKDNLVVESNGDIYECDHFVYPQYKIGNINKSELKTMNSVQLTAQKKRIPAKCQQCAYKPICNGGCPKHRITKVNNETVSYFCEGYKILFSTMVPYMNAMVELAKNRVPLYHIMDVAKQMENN
Sequence of UniProt P31470 (P31470 whole entry): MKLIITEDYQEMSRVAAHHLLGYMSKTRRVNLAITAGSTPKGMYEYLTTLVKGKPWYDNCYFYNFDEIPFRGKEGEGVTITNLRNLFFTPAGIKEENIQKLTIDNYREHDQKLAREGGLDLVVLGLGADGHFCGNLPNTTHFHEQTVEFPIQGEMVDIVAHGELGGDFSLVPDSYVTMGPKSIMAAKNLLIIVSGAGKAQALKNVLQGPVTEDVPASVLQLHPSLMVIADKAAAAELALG
Sequence of UniProt P0AB96 (P0AB96 whole entry): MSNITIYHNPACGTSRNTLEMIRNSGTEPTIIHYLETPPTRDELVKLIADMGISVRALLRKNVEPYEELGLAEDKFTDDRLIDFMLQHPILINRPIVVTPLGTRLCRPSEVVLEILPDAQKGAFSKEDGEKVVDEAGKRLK
Sequence of UniProt P0AA37 (P0AA37 whole entry): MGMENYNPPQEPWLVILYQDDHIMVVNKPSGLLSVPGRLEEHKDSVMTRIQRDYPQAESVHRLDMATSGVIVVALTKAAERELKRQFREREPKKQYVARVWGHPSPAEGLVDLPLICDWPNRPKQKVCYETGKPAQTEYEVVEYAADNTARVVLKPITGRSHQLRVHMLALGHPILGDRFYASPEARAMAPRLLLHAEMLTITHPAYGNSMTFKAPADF
Sequence of UniProt P36771 (P36771 whole entry): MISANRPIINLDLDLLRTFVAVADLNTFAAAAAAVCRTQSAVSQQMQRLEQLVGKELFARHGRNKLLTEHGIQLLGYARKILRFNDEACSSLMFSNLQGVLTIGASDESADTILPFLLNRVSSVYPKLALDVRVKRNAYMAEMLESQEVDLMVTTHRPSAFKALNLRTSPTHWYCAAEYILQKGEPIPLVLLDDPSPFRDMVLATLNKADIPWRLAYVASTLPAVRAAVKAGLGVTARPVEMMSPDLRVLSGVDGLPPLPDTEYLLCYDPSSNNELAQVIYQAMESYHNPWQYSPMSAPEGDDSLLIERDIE
Sequence of UniProt P08401 (P08401 whole entry): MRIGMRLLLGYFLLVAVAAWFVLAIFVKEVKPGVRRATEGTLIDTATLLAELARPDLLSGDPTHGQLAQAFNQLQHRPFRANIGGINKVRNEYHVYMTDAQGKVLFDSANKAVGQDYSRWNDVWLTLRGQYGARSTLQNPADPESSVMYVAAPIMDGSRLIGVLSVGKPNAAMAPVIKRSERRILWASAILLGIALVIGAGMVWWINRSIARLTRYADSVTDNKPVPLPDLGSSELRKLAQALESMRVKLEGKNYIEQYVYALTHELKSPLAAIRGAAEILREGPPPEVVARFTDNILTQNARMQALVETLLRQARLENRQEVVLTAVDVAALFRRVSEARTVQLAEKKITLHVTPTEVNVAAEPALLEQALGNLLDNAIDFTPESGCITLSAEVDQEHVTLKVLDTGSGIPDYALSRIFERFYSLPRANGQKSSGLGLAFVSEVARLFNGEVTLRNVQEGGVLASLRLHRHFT
Sequence of UniProt P0A9L3 (P0A9L3 whole entry): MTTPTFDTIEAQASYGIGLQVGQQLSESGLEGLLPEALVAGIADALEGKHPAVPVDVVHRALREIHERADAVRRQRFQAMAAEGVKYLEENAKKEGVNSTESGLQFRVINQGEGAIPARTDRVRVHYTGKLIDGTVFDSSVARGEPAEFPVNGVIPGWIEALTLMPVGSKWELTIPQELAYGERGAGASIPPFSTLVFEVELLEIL
Sequence of UniProt Q46919 (Q46919 whole entry): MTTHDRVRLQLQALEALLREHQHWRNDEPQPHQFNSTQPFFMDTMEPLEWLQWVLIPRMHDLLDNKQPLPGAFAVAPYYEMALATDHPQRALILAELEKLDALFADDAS
Sequence of UniProt P77148 (P77148 whole entry): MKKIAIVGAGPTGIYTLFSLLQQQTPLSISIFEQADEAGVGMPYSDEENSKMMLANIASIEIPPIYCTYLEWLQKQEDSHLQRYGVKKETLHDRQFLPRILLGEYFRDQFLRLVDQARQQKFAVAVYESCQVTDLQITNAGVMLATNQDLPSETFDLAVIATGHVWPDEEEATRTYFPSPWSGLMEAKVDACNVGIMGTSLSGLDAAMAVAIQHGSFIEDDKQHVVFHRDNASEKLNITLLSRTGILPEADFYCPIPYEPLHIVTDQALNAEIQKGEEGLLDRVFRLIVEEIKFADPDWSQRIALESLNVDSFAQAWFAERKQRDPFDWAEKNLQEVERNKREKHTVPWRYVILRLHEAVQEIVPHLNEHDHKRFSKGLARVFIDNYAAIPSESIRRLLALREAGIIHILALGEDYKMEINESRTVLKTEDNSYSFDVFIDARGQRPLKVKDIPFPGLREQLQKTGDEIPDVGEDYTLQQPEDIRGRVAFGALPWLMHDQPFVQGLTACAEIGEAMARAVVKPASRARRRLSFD
Sequence of UniProt P75736 (P75736 whole entry): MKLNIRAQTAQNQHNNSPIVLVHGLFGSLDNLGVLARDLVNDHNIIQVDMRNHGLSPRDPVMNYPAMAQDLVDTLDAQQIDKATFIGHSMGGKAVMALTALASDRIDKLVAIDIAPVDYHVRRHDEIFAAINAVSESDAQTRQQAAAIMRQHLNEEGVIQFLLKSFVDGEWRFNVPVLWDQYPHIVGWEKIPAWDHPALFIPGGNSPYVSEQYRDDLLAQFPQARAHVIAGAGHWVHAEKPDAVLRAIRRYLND
Sequence of UniProt P71298 (P71298 whole entry): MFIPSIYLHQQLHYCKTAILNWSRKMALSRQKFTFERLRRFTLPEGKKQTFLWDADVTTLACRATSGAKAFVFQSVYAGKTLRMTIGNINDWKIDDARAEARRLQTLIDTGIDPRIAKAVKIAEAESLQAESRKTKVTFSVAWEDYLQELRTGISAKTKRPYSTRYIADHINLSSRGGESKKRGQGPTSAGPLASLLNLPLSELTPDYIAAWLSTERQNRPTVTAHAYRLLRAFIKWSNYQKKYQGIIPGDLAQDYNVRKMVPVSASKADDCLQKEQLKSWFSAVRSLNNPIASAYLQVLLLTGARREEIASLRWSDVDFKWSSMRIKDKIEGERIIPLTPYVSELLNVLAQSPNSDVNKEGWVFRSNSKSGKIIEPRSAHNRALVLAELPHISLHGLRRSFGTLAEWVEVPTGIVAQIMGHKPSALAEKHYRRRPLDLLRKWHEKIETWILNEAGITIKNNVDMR
Sequence of UniProt P32141 (P32141 whole entry): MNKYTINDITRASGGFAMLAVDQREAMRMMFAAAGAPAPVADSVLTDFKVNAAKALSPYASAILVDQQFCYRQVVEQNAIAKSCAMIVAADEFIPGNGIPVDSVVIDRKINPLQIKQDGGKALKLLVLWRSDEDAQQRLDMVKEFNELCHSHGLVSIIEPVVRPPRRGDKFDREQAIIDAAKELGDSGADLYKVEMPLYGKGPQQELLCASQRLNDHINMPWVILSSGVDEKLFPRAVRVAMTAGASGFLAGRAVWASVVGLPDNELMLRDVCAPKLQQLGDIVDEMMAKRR
Sequence of UniProt P0ADV7 (P0ADV7 whole entry): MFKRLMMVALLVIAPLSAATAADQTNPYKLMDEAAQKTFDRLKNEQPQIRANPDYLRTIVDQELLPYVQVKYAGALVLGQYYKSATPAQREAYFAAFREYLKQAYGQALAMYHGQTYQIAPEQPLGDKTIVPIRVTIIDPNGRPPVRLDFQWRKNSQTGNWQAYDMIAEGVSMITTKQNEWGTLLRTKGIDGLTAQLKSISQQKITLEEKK
Sequence of UniProt P37188 (P37188 whole entry): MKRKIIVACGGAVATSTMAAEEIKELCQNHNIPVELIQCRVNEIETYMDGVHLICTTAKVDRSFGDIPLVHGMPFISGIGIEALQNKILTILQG

Target | log2 fold change
UniProt P0AB96 (peptide sequence: LCRPSEVVLEILPDAQK, peptide start residue: 105) | 0.492
UniProt P00363 (peptide sequence: VSQAFWHEWR, peptide start residue: 291) | -0.722
UniProt P15081 (peptide sequence: AFDTLCQQGR, peptide start residue: 30) | -0.599
UniProt P77433 (peptide sequence: GEFLNNVAQALGRPLR, peptide start residue: 5) | 0.243
UniProt P23898 (peptide sequence: SSLDNVYWQK, peptide start residue: 137) | 0.793
UniProt P76134 (peptide sequence: TMNSVQLTAQK, peptide start residue: 298) | -0.467
UniProt P36771 (peptide sequence: AGLGVTARPVEMMSPDLR, peptide start residue: 231) | 0.543
UniProt P77775 (peptide sequence: TGVVLAPDGGILGK, peptide start residue: 163) | -0.725
UniProt P37689 (peptide sequence: LVAAIKSGK, peptide start residue: 383) | -2.15
UniProt P76014 (peptide sequence: EIGDADHGLNMNR, peptide start residue: 32) | -2.08
UniProt P76193 (peptide sequence: TGTPVKVINEPVKYSVEPNGMR, peptide start residue: 226) | -0.912
UniProt P77148 (peptide sequence: ILLGEYFR, peptide start residue: 100) | -0.452
UniProt P76419 (peptide sequence: GGDCAPTREELLLAHK, peptide start residue: 304) | -1.82
UniProt P64554 (peptide sequence: NGFSCQIETSGTHEVR, peptide start residue: 111) | -0.431
UniProt P46889 (peptide sequence: FRDNPSPLTVVLGK, peptide start residue: 957) | -1.51
UniProt P52061 (peptide sequence: FHCVLVYLR, peptide start residue: 118) | -0.642
UniProt P42589 (peptide sequence: TVVVLCNLQK, peptide start residue: 62) | -0.415
UniProt P71298 (peptide sequence: QNRPTVTAHAYR, peptide start residue: 218) | -1.54
UniProt P27278 (peptide sequence: TFMSISGAQIR, peptide start residue: 202) | -2.94
UniProt P0A9L3 (peptide sequence: VINQGEGAIPARTDR, peptide start residue: 108) | 0.513

Target | log2 fold change
UniProt P76543 (peptide sequence: NSQLGWCR, peptide start residue: 147) | -0.802
UniProt P31470 (peptide sequence: EGEGVTITNLR, peptide start residue: 74) | -0.324
UniProt P15047 (peptide sequence: IGMSAYGASK, peptide start residue: 139) | -1.47
UniProt P08401 (peptide sequence: NVQEGGVLASLR, peptide start residue: 457) | 0.651
UniProt P13000 (peptide sequence: TAGYKPVASGSEK, peptide start residue: 34) | -1.41
UniProt P75736 (peptide sequence: SFVDGEWR, peptide start residue: 165) | -1.28
UniProt P07648 (peptide sequence: VKAHLTCLHTR, peptide start residue: 776) | 1.26
UniProt P33599 (peptide sequence: QDLEMEALTFKPEEWGMKR, peptide start residue: 186) | -1.6
UniProt Q46919 (peptide sequence: MHDLLDNK, peptide start residue: 59) | 0.557
UniProt P37188 (peptide sequence: VNEIETYMDGVHLICTTAKVDR, peptide start residue: 41) | 0.402
UniProt P39285 (peptide sequence: IYAAEMGHR, peptide start residue: 1044) | 0.638
UniProt P0AC00 (peptide sequence: RYYGGLVEY, peptide start residue: 332) | -0.478
UniProt P42603 (peptide sequence: TPSAVDER, peptide start residue: 175) | -0.551
UniProt P0AA37 (peptide sequence: LLLHAEMLTITHPAYGNSMTFK, peptide start residue: 193) | -0.465
UniProt P76506 (peptide sequence: SDPLEGFNR, peptide start residue: 29) | 0.294
UniProt P0ACU0 (peptide sequence: LLTQDDTVNLSK, peptide start residue: 109) | 0.555
UniProt Q46925 (peptide sequence: SQFAEAQR, peptide start residue: 53) | -0.663
UniProt P0ADV7 (peptide sequence: LKNEQPQIR, peptide start residue: 42) | 0.525
UniProt P32141 (peptide sequence: ASGGFAMLAVDQR, peptide start residue: 12) | -0.432
